Screening data from PubChem.
HIF activator: HIF pathway transcriptional activators, primary screen, cell-based, U2OS HRE-luciferase, luminescence. activation, % at 7.5 µM (by protocol). actives 0.32% (n = 300,000). U2OS HRE-luciferase reporter; normalized: DMSO 0%, desferrioxamine 100%;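 active = mean activation of at least 10% of the iron chelator positive control signal, with at least half of replicates also reaching 10%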
Mot1-301 SUMO: yeast Mot1-301 growth rescue at high temperature, primary screen, SUMOylation pathway inhibitor project, S. cerevisiae, ATP luminescence, 38.5C; S. cerevisiae Mot1-301 growth rescue; percent above DMSO median, 100 means doubled; growth rescue, % at 18.8 µM; actives 1% (n = 320,000);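 active = every valid replicate shows activation above 250% relative to neutral control wells; inactive = the rest, any valid replicate at or below 250%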;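 note: OY570 slx delta 5 strain wells were the positive control but not used for scaling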
ALR H2O2 inh: inhibitors of human ALR sulfhydryl oxidase, primary screen, biochemical, H2O2 detection, HRP-luminol luminescence, single point; purified ALR, DTT oxidation; inhibition, % (concentration not given with the values); AID 485317, 2010; actives 3.8% (n = 290,000); FAD-linked sulfhydryl oxidase ALR (Homo sapiens), P55789;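 active = mean replicate inhibition above about 79%, with every replicate also reaching it, limit read from the data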
Target sequence (P55789 whole entry, looked up): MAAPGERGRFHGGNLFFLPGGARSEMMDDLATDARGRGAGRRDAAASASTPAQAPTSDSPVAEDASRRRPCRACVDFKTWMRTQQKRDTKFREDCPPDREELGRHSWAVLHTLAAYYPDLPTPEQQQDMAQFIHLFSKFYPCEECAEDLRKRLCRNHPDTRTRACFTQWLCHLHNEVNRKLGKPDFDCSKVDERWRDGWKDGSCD
AI-2 QS modul: Vibrio harveyi AI-2 quorum sensing modulators, primary screen, JMH597 strain, luminescence/OD600 ratio; Vibrio harveyi JMH597 AI-2 luminescence/OD600 ratio, 9 h; active compounds read low; strain lacks LuxN and CqsS sensors; 0 = neutral-control median; activity change, % at 7.5 µM; actives 0.4% (n = 300,000); in the data active = activity change below about -75%, passing the limit was not always enough;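 note: luminescence divided by OD600 gain over 9 h not by final OD600 alone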
An asterisk follows results filed as active; ? = inconclusive; · = no result given. Compounds with a hit are over-represented: about 4.8% of the library has one in this group of screens.

SMILES | HIF activator | Mot1-301 SUMO | ALR H2O2 inh | AI-2 QS modul
CC(C)c1ccc(NC(=O)CSc2nc(=O)n(CCN3CCOCC3)c3c2CCC3)cc1 | 0 | 3 | 99* | 1
Cc1ccccc1NC(=O)c1cccnc1 | -20 | -34 | 0 | 11
COc1cccc(-c2nc(CS(=O)CC(=O)NCc3ccccc3Cl)c(C)o2)c1 (stereo unspecified) | 0 | 5 | 99* | 19
CNC(=S)N1CCN(c2cccc(OC)c2)CC1 | 0 | -7 | 99* | 7
COc1ccc(Nc2cccc3ccccc23)cc1 | 1 | -6 | ? | 26
O=C(CSc1n[nH]c(-c2ccco2)n1)Nc1sc2c(c1C(=O)Nc1ccccc1)CCCC2 | 0 | -21 | 98* | 31
CC1(C)OC(=O)C(=NNc2ccc(O)cc2)C(=O)O1 | · | · | 99* | ·
O=C(C1=NN[C@@H]2C(=O)N(c3cccc(C(F)(F)F)c3)C(=O)[C@H]12)C(c1ccccc1)c1ccccc1 | 57* | 14 | -3 | 17
CC(C(=O)Nc1nc(-c2ccc(F)cc2)cs1)N1C(=O)C2CC=CCC2C1=O (stereo unspecified) | · | 0 | 0 | ·
CN(C)c1ccc(N=Nc2ccccc2C(=O)OCC(=O)NC2CCCC2)cc1 | 1 | -12 | 97* | 4
Cc1cccc(N(CC(=O)NCC2CCCO2)C(=O)CNS(=O)(=O)c2ccc(Cl)cc2)c1 (stereo unspecified) | 0 | -6 | · | 7
Cc1ccc(S(=O)(=O)CCC(=O)Oc2ccc(-c3nnco3)cc2)cc1 | 0 | 10 | 16 | 13
Cc1ccc(C(=O)CN2C(=O)NC3(CCc4ccccc43)C2=O)s1 (stereo unspecified) | · | 11 | -24 | ·
COc1ccccc1OCC(=O)Nc1ccc(S(=O)(=O)Nc2onc(C)c2C)cc1 | 0 | -3 | 3 | 9
CCC(=O)NCCc1nc2cc(NC(=O)c3ccc(F)cc3)ccc2n1C | 3 | 35 | 0 | 0
CCC(C)N(C(=O)c1csnn1)C(C(=O)NC1CCCC1)c1ccccc1F (stereo unspecified) | -8 | -12 | -11 | ·
Cc1sc2nc(CSCC(=O)NC3(C#N)CCCCC3)[nH]c(=O)c2c1C | · | -7 | 95* | ·
Cc1ccc(NC2CCCN(C(=O)c3cccnc3)C2)cc1C (stereo unspecified) | 0 | 2 | 93* | 23
CN(C)c1ccc(C(CNC(=O)c2ccco2)N2CCCC2)cc1 (stereo unspecified) | 0 | -6 | 37 | 26
O=C(CSc1ncc(S(=O)(=O)c2ccccc2)c(=O)[nH]1)Nc1ccccc1Cl | 0 | 28 | 78* | 14
COc1ccc(NC(=O)CSCc2ccccc2C)cc1 | 3 | -10 | 84* | 16
Cc1cccc(C)c1OCC(O)CN (stereo unspecified) | -3 | -6 | -4 | -13
COc1ccc(COCC(O)CN2CCN(S(=O)(=O)c3ccc(C(C)C)cc3)CC2)cc1 (stereo unspecified) | · | 8 | -54 | ·
CCC1C(=O)N=C(SCC(=O)Nc2ccc(S(N)(=O)=O)cc2)NC1=O (stereo unspecified) | 0 | 2 | 100* | 15
Cc1ccc(S(=O)(=O)CCC(=O)OC(C)C(=O)N2CCc3ccccc32)cc1 (stereo unspecified) | 1 | 17 | -4 | 14
SMILES | HIF activator | Mot1-301 SUMO | ALR H2O2 inh | AI-2 QS modul
O=C(CSC1=NCCN1)NC(c1ccccc1)c1ccccc1 | 1 | -16 | 99* | ·
CC(=O)c1cccc(NC(=O)CNC(=O)Cc2ccccc2)c1 | -7 | 8 | -4 | 13
COc1ccc(N2CCN(CCCNC(=O)C3CCCN(S(=O)(=O)c4cnc[nH]4)C3)CC2)cc1 (stereo unspecified) | · | -21 | 87* | 6
O=C(CSc1nnc(SCc2ccccc2)s1)N/N=C/C=C\c1ccco1 | 0 | 61 | 97* | 12
C=CCNC(=S)N1CCN(Cc2ccc3c(c2)OCO3)CC1 | -8 | -4 | -16 | 25
Cc1nc2ccccc2n1CCc1nc2c3ccccc3nc(=S)n2[nH]1 | 1 | 6 | 92* | 32
Cc1cc(C)c(Cn2ncn(-c3ccc(Br)cc3)c2=O)c(C)c1 | 1 | -17 | · | -1
CCn1c(CSc2nccn2C)nc2cc(C(=O)O)ccc21 | 0 | 37 | 98* | 19
Cc1cnc(C(=O)OCC(=O)c2ccc[nH]2)cn1 | 0 | 13 | · | 10
COCCn1c(-c2ccccc2)nc(=S)c2c1CC(C)(C)OC2 | 0 | 4 | -6 | 10
O=C(CCCn1c(=S)[nH]c2cc3c(cc2c1=O)OCO3)N1CCN(c2ncccn2)CC1 | 1 | -36 | 20 | 37
O=[N+]([O-])c1cc(Cc2ccccc2)cc(C=Nc2ccc(N3CCOCC3)cc2)c1O | -1 | 23 | 97* | 42
